# Reference: the supplement of paper PMC3334620
# Whole data set: some 33,000 sequences, median “E-score (-0.5 to 0.5)” near -0.011, cut for the highest 2% near 0.28. The sample holds the highest values, similar sequences and a random draw of the others, so the mix is not that of the screen.
# Target: T1, Gcr1 (UniProt P07261)
# T1 sequence: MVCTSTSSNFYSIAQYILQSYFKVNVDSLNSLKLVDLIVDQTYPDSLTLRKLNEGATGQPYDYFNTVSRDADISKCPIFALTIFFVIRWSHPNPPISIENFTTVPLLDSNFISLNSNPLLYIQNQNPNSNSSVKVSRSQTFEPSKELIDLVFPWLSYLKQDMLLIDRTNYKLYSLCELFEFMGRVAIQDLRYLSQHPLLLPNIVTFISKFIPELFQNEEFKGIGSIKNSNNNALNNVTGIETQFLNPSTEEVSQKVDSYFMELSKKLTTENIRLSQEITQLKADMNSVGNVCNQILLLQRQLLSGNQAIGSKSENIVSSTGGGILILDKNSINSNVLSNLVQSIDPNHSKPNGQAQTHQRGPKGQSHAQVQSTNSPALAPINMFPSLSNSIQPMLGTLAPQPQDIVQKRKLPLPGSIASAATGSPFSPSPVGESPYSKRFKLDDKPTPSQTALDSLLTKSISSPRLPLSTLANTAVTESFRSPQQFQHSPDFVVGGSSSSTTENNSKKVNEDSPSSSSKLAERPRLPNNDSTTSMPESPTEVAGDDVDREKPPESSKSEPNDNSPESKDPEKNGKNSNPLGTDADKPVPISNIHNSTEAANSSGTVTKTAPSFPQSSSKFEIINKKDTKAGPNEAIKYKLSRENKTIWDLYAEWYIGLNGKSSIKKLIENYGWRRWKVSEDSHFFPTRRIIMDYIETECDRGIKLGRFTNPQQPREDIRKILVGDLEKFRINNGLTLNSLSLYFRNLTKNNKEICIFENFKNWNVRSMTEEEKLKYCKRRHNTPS
# Experiment: PBM E-score (8-mer binding enrichment) (E-score (-0.5 to 0.5)); higher = stronger / more preferred TF binding
# Conditions: protein concentration: 100 nM; construct: GST-full length
# Procedure: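 Universal 'all 10-mer' protein binding microarrays (Agilent AMADID 015681) probed with GST-tagged S. cerevisiae TFs (full-length or DBD) made by in vitro transcription/translation (PURExpress), about 100-200 nM. Bound TF was detected with fluorescent anti-GST. Each ungapped 8-mer (which stands for itself and its reverse complement) is scored by the PBM enrichment score (E-score), a modified Wilcoxon-Mann-Whitney statistic from -0.5 to +0.5, computed with the Universal PBM Analysis Suite. Scale: above 0.35 generally sequence-specific binding.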
row,Sequence,PBM E-score
1,AGTGCTCC,-0.116
2,ACTAGTCG,0.065
3,CGCAGCGC,0.15
4,AATCCAAA,0.205
5,AACTCGGA,0.0328
6,AATTCCCC,0.0615
7,CGATTCCA,0.178
8,AAGAGGAA,0.285
9,CGATCTTA,-0.045
10,AAGCTGCC,0.347
11,GTCCAGAA,0.0699
12,CCAGAAGA,0.187
13,ACATCCAC,0.133
14,GCAGCCAA,0.395
15,ACTCATAA,-0.0566
16,GATTCCAA,0.416
17,AGACGGAA,-0.0525
18,CAAAGAAG,0.184
19,AACCAGTG,-0.195
20,ATCCTTAC,0.0414
21,CCCAGAAA,0.283
22,ATTAGGAG,0.26

row,Sequence,PBM E-score
1,CTTCCAGA,0.341
2,GTGACATA,0.217
3,GGCAATGA,-0.202
4,GCGCAGCA,-0.0801
5,AGCAAAGG,-0.135
6,CGCGCCCC,0.243
7,GAGGACGC,0.289
8,AGGCAGTA,-0.0662
9,CTATAGAC,-0.109
10,CAATTAGC,-0.0933
11,ATGTTGTA,0.104
12,AAAAGAAC,-0.0325
13,CCGGATGA,0.112
14,CTGGGCAC,0.239
15,AGACGCTG,0.254
16,ACTTCATG,0.0318
17,ACGGTGTC,-0.168
18,GGAATTCA,0.192
19,ATGATTCA,-0.105
20,TAGTATGA,0.0561
21,CACTGGAG,-0.0119
22,ACGTCTCC,0.101

row,Sequence,PBM E-score
1,AGTAGACG,0.302
2,GGTTTGGA,0.115
3,ACTAGCGG,-0.0781
4,ATTTCGGC,0.141
5,AGCGCCCG,0.272
6,AGGGCAGG,-0.173
7,TCCTGGAA,0.162
8,CTGGACGC,0.412
9,CCCAATAA,0.0668
10,AGAATCCT,0.252
11,ATTACAGC,-0.134
12,CATGCCTC,-0.101
13,AAGACGCT,0.218
14,TGGCGCCA,0.37
15,AAAATGGG,0.29
16,GAGATCCA,0.174
17,TAAAGAAA,0.162
18,AATAGAGG,0.297
19,GGACTCCA,0.345
20,AGCTAAAC,-0.126
21,GATTCCAC,0.382
22,GTTCCAGA,0.257

row,Sequence,PBM E-score
1,ACATCTAC,-0.0726
2,GCGCATCC,0.331
3,GACTGGCC,-0.151
4,CTACCGTC,-0.0298
5,GTTTACCA,-0.022
6,GCAAACTA,0.0887
7,AAAGCCGC,0.0398
8,TAGCGATA,-0.0939
9,AGACCGCT,-0.2
10,ATATATTA,0.0581
11,ACCGGATG,0.349
12,CGGGTTCA,-0.204
13,AATAGATC,-0.0063
14,AAATCAAA,0.0655
15,AAGAGGCG,0.0559
16,AAGATGCC,0.31
17,GCGCCCAC,0.317
18,AGAGCTTC,0.267
19,CAATCTGG,-0.0284
20,GACTTCAA,-0.0566
21,AACCAGTA,0.315
22,ACAGACAA,0.0204
